# Reference: a collection of fitness landscapes (doi:10.1016/j.celrep.2020.107928)
# The full ranking holds about 81,000 sequences; the median of “one-hybrid fitness for binding parS DNA” is about -0.17, and the highest 2% start at about 0.51. The entries come from a sample that favours the highest values as a whole.
# B1: Caulobacter ParB omega fusion; a variant is named by its letters at X, in order, B8GW30 (parent)
# chain: MESVVVGEPGMSEGRRGLGRGLSALLGEVDAAPAQAPGEQLGGSREAPIEILQRNPDQPRRTFREEDLEDLSNSIREKGVLQPILVRPSPDTAGEYQIVAGERAWRAAQRAGLKTVPIMVRELDDLAVLEIGIIENVQRADLNVLEEALSYKVLMEKFERTQENIAQTIGKSXSHVANXMRLLXLPDEVQSYLVSGELTAXHARAIAAAADPVALAKQIIEGGLSVRETEALARKAPNLSAGKSKGGRPPRVKDTDTQALESDLSSVLGLDVSIDHRGSTGTLTITYATLEQLDDLCNRLTRGI
# Variants of: B1
# Test: one-hybrid fitness for binding parS DNA (scaled: cognate 1, non-cognate 0); higher = stronger binding
# Details: with parS DNA site
# How it was run: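 The reporter was HIS3, with the binding site 19 bp from the promoter, in E. coli USO used for bacterial one-hybrid selection of Caulobacter ParB libraries with four specificity codons randomised. Growth was on M9 lacking histidine, with 0.1 mM IPTG and 5 mM 3-AT, for 48 hours at 37°C. Illumina sequencing covered plasmids before and after selection; three replicate libraries were pooled and variants with under 10 reads dropped. A fitness score is the log change in variant-to-wild-type read ratio, rescaled to the cognate and non-cognate references.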
row,Variant,one-hybrid fitness for binding parS DNA
1,WRAH,≤ 0.2
2,AEGK,≤ 0.2
3,AIFS,≤ 0.2
4,DPKT,≤ 0.2
5,RHQN,0.382
6,RFQH,≤ 0.2
7,RMQN,0.501
8,RMQH,0.313
9,RFQS,1
10,RHQS,0.927
11,RHQH,≤ 0.2
12,RMQS,1.02
13,RFQN,0.457
14,RSQD,≤ 0.2
15,RSQS,0.984
16,RSQN,0.427
17,GAHD,≤ 0.2
18,TLCR,≤ 0.2
19,MEVG,≤ 0.2
20,LAGY,≤ 0.2
21,QVDH,≤ 0.2
22,IRKY,≤ 0.2
23,FNNR,≤ 0.2
24,TAFI,≤ 0.2
25,QSRA,≤ 0.2

row,Variant,one-hybrid fitness for binding parS DNA
1,TERS,≤ 0.2
2,APMD,≤ 0.2
3,RKQD,≤ 0.2
4,RKQN,0.3
5,RLQS,1
6,RLQP,0.206
7,RKQS,0.793
8,RLQH,0.324
9,ERKR,≤ 0.2
10,LEPN,≤ 0.2
11,CCRD,≤ 0.2
12,QNCR,≤ 0.2
13,RQVK,≤ 0.2
14,RQKN,0.433
15,RQVQ,≤ 0.2
16,RQVG,0.88
17,RQKG,0.939
18,RQKH,0.269
19,WNHS,≤ 0.2
20,KAIM,≤ 0.2
21,IGNS,≤ 0.2
22,NFGS,≤ 0.2
23,GEDR,≤ 0.2
24,QFAT,≤ 0.2
25,GTTA,≤ 0.2

row,Variant,one-hybrid fitness for binding parS DNA
1,ATEM,≤ 0.2
2,RTKM,0.594
3,RTDM,0.289
4,RTRM,0.517
5,RTYM,0.341
6,RSKM,0.378
7,RTVM,0.315
8,TLKA,≤ 0.2
9,TQQG,≤ 0.2
10,HCKF,≤ 0.2
11,YAFG,≤ 0.2
12,KYYR,≤ 0.2
13,ILTL,≤ 0.2
14,RHSP,≤ 0.2
15,RMSH,≤ 0.2
16,RPSS,≤ 0.2
17,RCSD,≤ 0.2
18,RHSS,0.912
19,RMSD,≤ 0.2
20,RISN,0.454
21,RCSS,0.978
22,RHSN,0.379
23,RISS,0.992
24,RMSS,0.977
25,RISD,≤ 0.2

row,Variant,one-hybrid fitness for binding parS DNA
1,AKPM,≤ 0.2
2,LGTM,≤ 0.2
3,TQKH,≤ 0.2
4,LPSR,≤ 0.2
5,NDSK,≤ 0.2
6,CAPL,≤ 0.2
7,RWPN,≤ 0.2
8,SQSF,≤ 0.2
9,PHLE,≤ 0.2
10,GVSS,≤ 0.2
11,LVRT,≤ 0.2
12,RASN,0.435
13,FMSQ,0.554
14,RASS,1
15,FMSS,≤ 0.2
16,RFSS,1.01
17,RKSP,≤ 0.2
18,RKSS,0.811
19,RFSP,≤ 0.2
20,FMSD,≤ 0.2
21,RKSN,0.296
22,RASH,0.225
23,RFSH,≤ 0.2
24,IYTS,≤ 0.2
25,TWRH,≤ 0.2

row,Variant,one-hybrid fitness for binding parS DNA
1,GPLA,≤ 0.2
2,YVAM,≤ 0.2
3,RYVW,0.209
4,HRKW,≤ 0.2
5,RSSD,≤ 0.2
6,RSSP,≤ 0.2
7,RSSS,0.99
8,YNTS,≤ 0.2
9,RDGT,≤ 0.2
10,RSGT,0.91
11,RCGT,0.882
12,RGGT,0.493
13,REGT,0.201
14,RPGT,≤ 0.2
15,TFAS,≤ 0.2
16,AMCN,≤ 0.2
17,LFSE,≤ 0.2
18,CKQG,≤ 0.2
19,NSAT,≤ 0.2
20,RQKK,≤ 0.2
21,RQVR,≤ 0.2
22,RQVF,≤ 0.2
23,RQKR,≤ 0.2
24,RQVC,0.828
25,RQKC,0.926

row,Variant,one-hybrid fitness for binding parS DNA
1,RWNC,0.79
2,RWDY,0.264
3,RWNR,≤ 0.2
4,RWNM,0.221
5,RWDM,≤ 0.2
6,RWDC,0.635
7,GKCT,≤ 0.2
8,STTT,≤ 0.2
9,WKGT,≤ 0.2
10,SGKS,≤ 0.2
11,RITI,≤ 0.2
12,RAIF,≤ 0.2
13,RAPD,≤ 0.2
14,RAIH,≤ 0.2
15,RDPG,≤ 0.2
16,RAIG,0.871
17,RPPG,≤ 0.2
18,RAPG,0.569
19,RCPG,0.81
20,RAPH,≤ 0.2
21,NVNI,≤ 0.2
22,DVVY,≤ 0.2
23,LLTC,≤ 0.2
24,GHGR,≤ 0.2
25,HSMG,≤ 0.2

row,Variant,one-hybrid fitness for binding parS DNA
1,RQEF,0.206
2,ATMR,≤ 0.2
3,RPAS,≤ 0.2
4,RSAP,≤ 0.2
5,RCAP,≤ 0.2
6,RSAD,≤ 0.2
7,RSAS,0.998
8,RCAS,1.01
9,NQVG,≤ 0.2
10,TRNP,≤ 0.2
11,TIYS,≤ 0.2
12,IDLD,≤ 0.2
13,SILM,≤ 0.2
14,LWSP,≤ 0.2
15,SLKT,≤ 0.2
16,GRNC,≤ 0.2
17,RSRN,0.416
18,RPRS,≤ 0.2
19,RPYS,≤ 0.2
20,RSRD,≤ 0.2
21,RCRD,≤ 0.2
22,RCRS,0.877
23,RCYS,1
24,RCYP,≤ 0.2
25,RSRS,0.913

row,Variant,one-hybrid fitness for binding parS DNA
1,SCVM,≤ 0.2
2,FTPD,≤ 0.2
3,ALCC,≤ 0.2
4,WPLG,≤ 0.2
5,IPVF,≤ 0.2
6,FYHT,≤ 0.2
7,RIDS,0.987
8,RIDY,0.396
9,RPNY,≤ 0.2
10,RIND,0.258
11,RINH,0.284
12,RIDD,≤ 0.2
13,RINY,0.513
14,RIDH,0.231
15,RINS,0.923
16,TGRK,≤ 0.2
17,MPPM,≤ 0.2
18,WDNC,≤ 0.2
19,KSER,≤ 0.2
20,STLE,≤ 0.2
